Reference: article PMC7862700, “An all-to-all approach to the identification of sequence-specific readers for epigenetic DNA modifications on cytosine”

Experiments:
Assay in all cases: DAPPL (digital affinity profiling via proximity ligation, sequencing); 10 mM Tris-HCl pH 7.5, 50 mM NaCl, 1 mM DTT, 4% glycerol, room temperature, 30 min; GST-TFs on glutathione beads, 16-mer random dsDNA library, 0.1% formaldehyde crosslink after washing; high values mean tight binding
[1] = target: T1, FEV (Homo sapiens, UniProt Q99581 1-238); details: protein: recombinant; tags: N-terminal GST; dsDNA, one strand shown
T1 sequence: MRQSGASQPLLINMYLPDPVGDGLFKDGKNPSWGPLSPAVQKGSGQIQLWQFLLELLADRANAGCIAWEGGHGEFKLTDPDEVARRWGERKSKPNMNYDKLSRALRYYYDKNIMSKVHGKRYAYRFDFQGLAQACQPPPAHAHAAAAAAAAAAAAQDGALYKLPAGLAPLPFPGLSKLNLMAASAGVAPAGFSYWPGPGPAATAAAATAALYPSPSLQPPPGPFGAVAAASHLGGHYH
Method in brief: (§1)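 Binding signal is each hexamer's read frequency for a factor divided by its frequency in the tag-only sample. The factors were GST-fused human transcription factors from yeast, captured on glutathione beads, DNA-barcoded and pooled with that sample. Pools were incubated with 200 nmole of a random double-stranded 16-mer DNA library in Tris/NaCl/DTT/glycerol buffer at room temperature for 30 min, then washed, crosslinked with 0.1% formaldehyde, proximity-ligated with BsaI/T4 ligase (1 h, 37 °C), PCR-amplified and sequenced on an Illumina NextSeq500.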

[2] = target: ETV5 (Homo sapiens, UniProt P41161 1-510); details: protein: recombinant; tags: N-terminal GST; dsDNA, one strand shown
Sequence of ETV5 (P41161 whole entry): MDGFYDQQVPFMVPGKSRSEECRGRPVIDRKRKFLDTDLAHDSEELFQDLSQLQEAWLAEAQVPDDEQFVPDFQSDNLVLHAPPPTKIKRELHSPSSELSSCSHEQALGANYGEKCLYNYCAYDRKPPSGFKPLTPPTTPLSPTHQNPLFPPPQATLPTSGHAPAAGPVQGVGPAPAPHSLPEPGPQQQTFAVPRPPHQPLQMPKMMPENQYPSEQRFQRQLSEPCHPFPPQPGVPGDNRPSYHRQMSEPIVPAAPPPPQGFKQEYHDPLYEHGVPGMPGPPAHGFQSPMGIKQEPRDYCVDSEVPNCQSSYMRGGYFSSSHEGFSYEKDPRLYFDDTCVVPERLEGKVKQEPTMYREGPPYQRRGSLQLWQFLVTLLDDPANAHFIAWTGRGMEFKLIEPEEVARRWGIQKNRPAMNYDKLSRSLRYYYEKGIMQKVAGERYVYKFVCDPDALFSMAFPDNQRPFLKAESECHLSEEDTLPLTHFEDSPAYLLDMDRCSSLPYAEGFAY
Method in brief: as §1

[3] = target: HSF1 (Homo sapiens, UniProt Q00613 1-529); details: protein: recombinant; tags: N-terminal GST; chain copies: 3; dsDNA, one strand shown
Sequence of HSF1 (Q00613 whole entry): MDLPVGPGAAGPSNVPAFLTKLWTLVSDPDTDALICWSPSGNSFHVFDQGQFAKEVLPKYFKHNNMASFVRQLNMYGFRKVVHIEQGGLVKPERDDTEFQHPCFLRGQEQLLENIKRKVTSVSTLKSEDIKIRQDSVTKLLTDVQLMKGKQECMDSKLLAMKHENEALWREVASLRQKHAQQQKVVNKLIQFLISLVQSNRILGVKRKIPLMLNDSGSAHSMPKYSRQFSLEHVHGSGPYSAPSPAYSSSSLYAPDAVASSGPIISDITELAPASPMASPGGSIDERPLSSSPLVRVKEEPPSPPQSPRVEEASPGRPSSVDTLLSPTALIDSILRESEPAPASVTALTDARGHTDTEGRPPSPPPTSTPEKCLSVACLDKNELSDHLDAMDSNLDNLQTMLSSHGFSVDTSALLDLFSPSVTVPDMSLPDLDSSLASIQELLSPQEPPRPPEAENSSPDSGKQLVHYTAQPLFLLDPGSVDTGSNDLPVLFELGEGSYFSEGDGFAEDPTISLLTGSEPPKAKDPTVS
Method in brief: as §1

[4] = target: T2, SPIC (Homo sapiens, UniProt Q8N5J4 1-248); details: protein: recombinant; tags: N-terminal GST; dsDNA, one strand shown
T2 sequence: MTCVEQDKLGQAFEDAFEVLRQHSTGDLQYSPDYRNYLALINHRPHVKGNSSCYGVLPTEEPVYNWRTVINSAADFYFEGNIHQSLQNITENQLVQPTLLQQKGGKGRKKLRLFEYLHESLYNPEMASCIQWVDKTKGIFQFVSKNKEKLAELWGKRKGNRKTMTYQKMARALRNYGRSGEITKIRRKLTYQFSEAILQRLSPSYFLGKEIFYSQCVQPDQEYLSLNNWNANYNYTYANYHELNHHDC
Method in brief: as §1

[5] = target: ELF4 (Homo sapiens, UniProt Q99607 1-663); details: protein: recombinant; tags: N-terminal GST; dsDNA, one strand shown
Sequence of ELF4 (Q99607 whole entry): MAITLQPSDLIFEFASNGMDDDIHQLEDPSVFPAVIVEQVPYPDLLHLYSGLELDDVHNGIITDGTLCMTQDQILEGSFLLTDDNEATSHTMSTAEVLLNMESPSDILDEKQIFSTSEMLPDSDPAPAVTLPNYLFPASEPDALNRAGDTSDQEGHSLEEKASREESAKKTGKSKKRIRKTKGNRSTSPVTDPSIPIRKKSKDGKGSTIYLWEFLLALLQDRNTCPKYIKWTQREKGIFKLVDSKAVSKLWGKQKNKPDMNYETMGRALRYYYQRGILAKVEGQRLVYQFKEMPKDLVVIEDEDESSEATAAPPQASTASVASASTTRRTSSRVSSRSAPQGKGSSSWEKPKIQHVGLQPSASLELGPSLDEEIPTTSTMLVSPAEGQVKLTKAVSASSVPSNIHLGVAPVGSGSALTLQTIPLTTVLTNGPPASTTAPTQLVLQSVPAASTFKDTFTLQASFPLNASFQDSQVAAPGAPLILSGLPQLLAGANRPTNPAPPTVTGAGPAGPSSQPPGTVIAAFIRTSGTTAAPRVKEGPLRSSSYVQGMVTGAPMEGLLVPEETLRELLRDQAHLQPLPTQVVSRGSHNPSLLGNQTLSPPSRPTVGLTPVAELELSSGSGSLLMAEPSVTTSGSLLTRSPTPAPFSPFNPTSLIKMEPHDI
Method in brief: as §1

[6] = target: T3, ETV2 (Homo sapiens, UniProt O00321 1-342); details: protein: recombinant; tags: N-terminal GST; dsDNA, one strand shown
T3 sequence: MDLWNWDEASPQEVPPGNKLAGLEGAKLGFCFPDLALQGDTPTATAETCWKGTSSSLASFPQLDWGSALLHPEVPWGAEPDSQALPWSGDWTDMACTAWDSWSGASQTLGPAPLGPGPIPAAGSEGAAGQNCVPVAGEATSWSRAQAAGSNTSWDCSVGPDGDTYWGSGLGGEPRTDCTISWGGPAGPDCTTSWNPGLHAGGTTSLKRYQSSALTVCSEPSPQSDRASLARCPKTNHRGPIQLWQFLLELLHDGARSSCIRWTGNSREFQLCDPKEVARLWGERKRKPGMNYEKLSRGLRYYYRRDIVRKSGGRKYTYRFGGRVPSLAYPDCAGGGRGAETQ
Method in brief: as §1

[7] = target: CRX (Homo sapiens, UniProt O43186 1-299); details: protein: recombinant; tags: N-terminal GST; dsDNA, one strand shown
Sequence of CRX (O43186 whole entry): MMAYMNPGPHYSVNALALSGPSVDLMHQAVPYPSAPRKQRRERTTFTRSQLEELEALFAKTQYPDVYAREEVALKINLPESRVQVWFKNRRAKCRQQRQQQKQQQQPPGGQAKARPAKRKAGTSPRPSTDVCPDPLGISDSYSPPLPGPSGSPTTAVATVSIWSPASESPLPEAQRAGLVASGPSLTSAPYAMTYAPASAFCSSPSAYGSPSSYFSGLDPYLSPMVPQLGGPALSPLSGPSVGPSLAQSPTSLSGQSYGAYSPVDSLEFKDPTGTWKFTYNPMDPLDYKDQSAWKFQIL
Method in brief: as §1

[8] = target: ETV1 (Homo sapiens, UniProt P50549 1-477); details: protein: recombinant; tags: N-terminal GST; dsDNA, one strand shown
Sequence of ETV1 (P50549 whole entry): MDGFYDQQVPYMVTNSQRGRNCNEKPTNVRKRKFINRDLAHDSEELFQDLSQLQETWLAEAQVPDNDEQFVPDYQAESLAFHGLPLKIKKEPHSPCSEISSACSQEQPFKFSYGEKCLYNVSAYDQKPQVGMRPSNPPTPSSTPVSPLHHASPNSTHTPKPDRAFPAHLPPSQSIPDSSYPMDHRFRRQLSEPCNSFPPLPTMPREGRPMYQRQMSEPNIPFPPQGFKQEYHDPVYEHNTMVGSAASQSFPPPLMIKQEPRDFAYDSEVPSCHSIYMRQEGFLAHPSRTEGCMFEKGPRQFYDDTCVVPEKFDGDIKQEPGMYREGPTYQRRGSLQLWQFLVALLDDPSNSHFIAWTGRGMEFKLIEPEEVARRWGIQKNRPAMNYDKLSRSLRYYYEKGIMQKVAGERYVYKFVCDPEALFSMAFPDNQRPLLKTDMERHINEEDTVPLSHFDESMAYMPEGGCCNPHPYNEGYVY
Method in brief: as §1

[9] = target: T4, ERF (Homo sapiens, UniProt P50548 1-548); details: protein: recombinant; tags: N-terminal GST; dsDNA, one strand shown
T4 sequence: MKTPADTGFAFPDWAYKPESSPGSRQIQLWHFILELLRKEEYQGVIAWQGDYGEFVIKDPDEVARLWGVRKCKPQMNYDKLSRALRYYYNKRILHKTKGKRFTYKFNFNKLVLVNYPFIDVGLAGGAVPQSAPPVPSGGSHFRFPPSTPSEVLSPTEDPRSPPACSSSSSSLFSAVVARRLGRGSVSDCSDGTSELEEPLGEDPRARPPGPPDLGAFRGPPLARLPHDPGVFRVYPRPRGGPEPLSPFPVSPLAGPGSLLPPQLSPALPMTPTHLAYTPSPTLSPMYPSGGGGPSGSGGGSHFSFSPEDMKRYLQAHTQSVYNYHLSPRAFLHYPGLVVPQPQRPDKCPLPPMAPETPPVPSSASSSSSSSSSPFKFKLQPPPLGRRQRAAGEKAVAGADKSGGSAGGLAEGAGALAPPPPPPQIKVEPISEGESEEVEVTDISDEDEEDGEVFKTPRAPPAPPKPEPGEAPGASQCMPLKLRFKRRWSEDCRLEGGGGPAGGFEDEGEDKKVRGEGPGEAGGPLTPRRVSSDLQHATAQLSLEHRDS
Method in brief: as §1

[10] = target: T5, ETV3L (Homo sapiens, UniProt Q6ZN32 1-361); details: protein: recombinant; tags: N-terminal GST; dsDNA, one strand shown
T5 sequence: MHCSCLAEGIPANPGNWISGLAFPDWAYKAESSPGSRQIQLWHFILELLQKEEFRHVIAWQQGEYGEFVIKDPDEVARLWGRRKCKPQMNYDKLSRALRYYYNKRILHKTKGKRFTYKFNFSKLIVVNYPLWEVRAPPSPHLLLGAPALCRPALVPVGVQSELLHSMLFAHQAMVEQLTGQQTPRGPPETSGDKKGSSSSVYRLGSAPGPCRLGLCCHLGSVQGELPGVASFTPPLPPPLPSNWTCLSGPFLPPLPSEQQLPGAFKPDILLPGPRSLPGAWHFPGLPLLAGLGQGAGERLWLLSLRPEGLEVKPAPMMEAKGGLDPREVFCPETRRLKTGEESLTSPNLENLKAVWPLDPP
Method in brief: as §1

[11] = target: T6, ETS2 (Homo sapiens, UniProt P15036 1-469); details: protein: recombinant; tags: N-terminal GST; dsDNA, one strand shown
T6 sequence: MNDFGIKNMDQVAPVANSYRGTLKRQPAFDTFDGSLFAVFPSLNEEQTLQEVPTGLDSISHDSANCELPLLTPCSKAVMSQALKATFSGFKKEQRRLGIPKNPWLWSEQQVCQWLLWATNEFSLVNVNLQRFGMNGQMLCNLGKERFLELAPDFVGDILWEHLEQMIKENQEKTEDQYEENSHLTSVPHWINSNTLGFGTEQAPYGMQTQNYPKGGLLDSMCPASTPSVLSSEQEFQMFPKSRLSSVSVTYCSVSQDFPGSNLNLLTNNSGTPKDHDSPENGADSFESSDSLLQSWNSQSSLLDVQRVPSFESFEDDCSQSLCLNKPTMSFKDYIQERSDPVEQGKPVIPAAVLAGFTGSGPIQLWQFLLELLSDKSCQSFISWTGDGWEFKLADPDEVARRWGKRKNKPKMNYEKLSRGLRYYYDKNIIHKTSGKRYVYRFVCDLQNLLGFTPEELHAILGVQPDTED
Method in brief: as §1

[12] = target: T7, SPDEF (Homo sapiens, UniProt O95238 1-335); details: protein: recombinant; tags: N-terminal GST; dsDNA, one strand shown
T7 sequence: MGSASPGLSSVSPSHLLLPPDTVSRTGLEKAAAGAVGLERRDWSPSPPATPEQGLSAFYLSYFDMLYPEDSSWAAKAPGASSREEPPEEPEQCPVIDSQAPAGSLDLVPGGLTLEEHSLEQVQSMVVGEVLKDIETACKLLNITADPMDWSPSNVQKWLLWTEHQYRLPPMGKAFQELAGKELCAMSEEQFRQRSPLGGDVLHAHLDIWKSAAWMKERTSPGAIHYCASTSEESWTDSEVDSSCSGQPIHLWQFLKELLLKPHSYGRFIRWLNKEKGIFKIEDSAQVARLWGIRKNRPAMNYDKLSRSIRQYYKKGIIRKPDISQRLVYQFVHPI
Method in brief: as §1

[13] = target: T8, ETV7 (Homo sapiens, UniProt Q9Y603 1-341); details: protein: recombinant; tags: N-terminal GST; dsDNA, one strand shown
T8 sequence: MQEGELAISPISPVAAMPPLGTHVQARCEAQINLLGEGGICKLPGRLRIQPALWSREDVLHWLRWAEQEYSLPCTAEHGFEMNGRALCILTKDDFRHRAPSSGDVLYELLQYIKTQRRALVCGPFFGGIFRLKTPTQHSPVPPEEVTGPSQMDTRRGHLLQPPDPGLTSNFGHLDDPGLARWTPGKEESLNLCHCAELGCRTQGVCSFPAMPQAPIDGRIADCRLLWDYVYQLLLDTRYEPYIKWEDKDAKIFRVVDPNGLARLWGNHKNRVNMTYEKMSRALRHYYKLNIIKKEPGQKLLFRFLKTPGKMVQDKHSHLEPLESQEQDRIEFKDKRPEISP
Method in brief: as §1

[14] = target: T9, ELF5 (Homo sapiens, UniProt Q9UKW6-2 1-255); details: protein: recombinant; tags: N-terminal GST; dsDNA, one strand shown
T9 sequence: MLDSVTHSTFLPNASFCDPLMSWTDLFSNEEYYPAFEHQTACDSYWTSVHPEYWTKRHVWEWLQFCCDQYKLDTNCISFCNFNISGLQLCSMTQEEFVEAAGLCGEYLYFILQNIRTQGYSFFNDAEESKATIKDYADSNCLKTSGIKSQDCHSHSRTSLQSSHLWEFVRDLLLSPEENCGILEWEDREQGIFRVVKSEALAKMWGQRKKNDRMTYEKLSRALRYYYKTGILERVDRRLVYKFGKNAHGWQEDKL
Method in brief: as §1

[15] = target: T10, ETV3 (Homo sapiens, UniProt P41162-2 1-143); details: protein: recombinant; tags: N-terminal GST; dsDNA, one strand shown
T10 sequence: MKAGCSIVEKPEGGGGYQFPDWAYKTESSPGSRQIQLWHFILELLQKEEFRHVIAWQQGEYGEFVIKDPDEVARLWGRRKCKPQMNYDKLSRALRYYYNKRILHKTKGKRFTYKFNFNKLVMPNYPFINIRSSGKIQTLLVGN
Method in brief: as §1

[16] = target: ETV6 (Homo sapiens, UniProt P41212 1-452); details: protein: recombinant; tags: N-terminal GST; dsDNA, one strand shown
Sequence of ETV6 (P41212 whole entry): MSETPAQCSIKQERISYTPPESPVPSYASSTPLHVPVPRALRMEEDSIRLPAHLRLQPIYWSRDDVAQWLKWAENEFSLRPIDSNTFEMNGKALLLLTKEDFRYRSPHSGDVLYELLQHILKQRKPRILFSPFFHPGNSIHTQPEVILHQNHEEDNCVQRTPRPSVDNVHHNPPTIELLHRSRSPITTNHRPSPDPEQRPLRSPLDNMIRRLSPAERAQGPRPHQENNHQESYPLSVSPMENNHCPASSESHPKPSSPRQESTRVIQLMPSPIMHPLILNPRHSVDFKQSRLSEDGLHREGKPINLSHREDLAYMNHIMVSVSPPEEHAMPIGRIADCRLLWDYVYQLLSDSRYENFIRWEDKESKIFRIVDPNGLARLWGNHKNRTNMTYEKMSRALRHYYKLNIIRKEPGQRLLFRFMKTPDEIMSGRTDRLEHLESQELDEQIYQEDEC
Method in brief: as §1

AGATGA
binding signal [1]: 1.01 fold enrichment (6-mer frequency, TF over GST control)
binding signal [2]: 1.11 fold enrichment (6-mer frequency, TF over GST control)
binding signal [3]: 1.24 fold enrichment (6-mer frequency, TF over GST control)
binding signal [4]: 1.14 fold enrichment (6-mer frequency, TF over GST control)
binding signal [5]: 1.12 fold enrichment (6-mer frequency, TF over GST control)
binding signal [6]: 1.17 fold enrichment (6-mer frequency, TF over GST control)
binding signal [7]: 1.21 fold enrichment (6-mer frequency, TF over GST control)
binding signal [8]: 1.1 fold enrichment (6-mer frequency, TF over GST control)
binding signal [9]: 1.18 fold enrichment (6-mer frequency, TF over GST control)
binding signal [10]: 1.01 fold enrichment (6-mer frequency, TF over GST control)
binding signal [11]: 1.05 fold enrichment (6-mer frequency, TF over GST control)
binding signal [12]: 1.14 fold enrichment (6-mer frequency, TF over GST control)
binding signal [13]: 1.15 fold enrichment (6-mer frequency, TF over GST control)
binding signal [14]: 1.05 fold enrichment (6-mer frequency, TF over GST control)
binding signal [15]: 1.1 fold enrichment (6-mer frequency, TF over GST control)
binding signal [16]: 1.13 fold enrichment (6-mer frequency, TF over GST control)
